In PubChem BioAssay AID1159580 (chemical genetic matrix, 2015):
Values joined by “and” are separate entries in the source; they are usually repeats but may differ in a detail not shown here. Equal entries are not always repeated. The whole screen tested about 5,500 compounds, of which about 2,000 (36%) were called active. Not shown: some 18% with an inconclusive outcome. No stated cut-off is given here; in the data, active means normalized growth mostly below about 0.91 (no sharp cut-off); inconclusive means no clear call, values can overlap the other calls; inactive means mostly above about 0.92. The list shows a part of the results.

Assay: chemical genetic growth profiling, strain panel (AID 1159580);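 further: tested at 20 µM; growth read once vehicle control cultures reached saturation at 30 °C; 1 = growth at the plate median or of vehicle wells; lower values mean less growth of the strain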
Details: S. cerevisiae deletion strains, growth OD

Measured: normalized growth

COC1=C[C@@H]2[C@@H]3Cc4ccc(OC)c(O)c4[C@]2(CCN3C)CC1=O
inactive: locus YAL013W, strain DEP1, hits give low values 0.985 | locus YAL021C, strain ccr4, hits give low values 1.01 | locus YAL026C, strain drs2, hits give low values 1 | locus YAL030W, strain snc1, hits give low values 1 | locus YBL061C, strain skt5, hits give low values 1.01 | locus YBR009C, strain hhf1, hits give low values 1 | locus YBR021W, strain FUR4, hits give low values 1.04 | locus YBR023C, strain chs3, hits give low values 1 | locus YBR171W, strain sec66, hits give low values 0.983 | locus YBR229C, strain ROT2, hits give low values 0.961 | locus YBR231C, strain swc5, hits give low values 0.995 | locus YBR279W, strain paf1, hits give low values 0.991 | locus YCL011C, strain gbp2, hits give low values 1 | locus YCL016C, strain dcc1, hits give low values 0.977 | locus YCL029C, strain bik1, hits give low values 0.967 | locus YCL069W, strain vba3, hits give low values 1.01 | locus YCR088W, strain abp1, hits give low values 0.987 | locus YDL005C, strain med2, hits give low values 0.997 | locus YDL035C, strain GPR1, hits give low values 1 | locus YDL040C, strain nat1, hits give low values 1 | locus YDL074C, strain BRE1, hits give low values 0.952 | locus YDL101C, strain DUN1, hits give low values 0.972 | locus YDL134C, strain PPH21, hits give low values 0.981 | locus YDL185W, strain tfp1, hits give low values 0.929 | locus YDL192W, strain arf1, hits give low values 0.987 | locus YDR001C, strain nth1, hits give low values 1 | locus YDR069C, strain doa4, hits give low values 0.979 | locus YDR101C, strain arx1, hits give low values 1 | locus YDR137W, strain rgp1, hits give low values 0.972 | locus YDR150W, strain NUM1, hits give low values 0.971 | locus YDR159W, strain sac3, hits give low values 0.967 | locus YDR162C, strain NBP2, hits give low values 0.969 | locus YDR195W, strain ref2 0.967 | locus YDR297W, strain sur2, hits give low values 1 | locus YDR318W, strain mcm21, hits give low values 0.995 | locus YDR334W, strain swr1, hits give low values 0.984 | locus YDR335W, strain msn5, hits give low values 0.986 | locus YDR388W, hits give low values 0.984 | locus YDR392W, strain spt3, hits give low values 0.988 | locus YDR502C, strain sam2, hits give low values 0.986 | locus YEL003W, strain gim4, hits give low values 1 | locus YEL037C, strain rad23, hits give low values 0.999 | locus YEL061C, strain CIN8 (second series), hits give low values 0.999 | locus YEL061C, strain CIN8, hits give low values 0.982 | locus YER015W, strain faa2, hits give low values 0.986 | locus YER016W, strain bim1, hits give low values 1 | locus YER110C, hits give low values 0.969 | locus YER111C, strain swi4, hits give low values 1.01 | locus YER155C, strain BEM2 (second series), hits give low values 1.01 | locus YER155C, strain BEM2, hits give low values 1 | locus YER167W, strain BCK2, hits give low values 1 | locus YFR010W, strain ubp6, hits give low values 1.01 | locus YGL078C, strain dbp3, hits give low values 0.971 | locus YGL086W, strain mad1, hits give low values 0.99 | locus YGL167C, strain pmr1, hits give low values 0.986 | locus YGL173C, strain kem1, hits give low values 0.99 | locus YGL227W, strain vid30, hits give low values 1 | locus YGL240W, strain doc1, hits give low values 1 | locus YGL248W, strain PDE1, hits give low values 0.972 | locus YGL253W, strain hxk2, hits give low values 1.01 | locus YGR078C, strain PAC10, hits give low values 0.965 | locus YGR135W, strain pre9, hits give low values 0.959 | locus YGR229C, strain SMI1, hits give low values 0.974 | locus YGR252W, strain gcn5, hits give low values 1 | locus YHR013C, strain ard1, hits give low values 0.962 | locus YHR027C, strain rpn1, hits give low values 0.992 | locus YHR030C, strain SLT2, hits give low values 1 and 1.03 | locus YHR079C, strain IRE1 (second series), hits give low values 0.987 | locus YHR079C, strain IRE1, hits give low values 1.03 | locus YHR094C, strain hxt1, hits give low values 0.978 | locus YHR129C, strain ARP1, hits give low values 0.996 | locus YHR142W, strain chs7, hits give low values 0.999 | locus YHR200W, strain rpn10, hits give low values 0.975 | locus YIL066C, strain RNR3, hits give low values 0.972 | locus YIL073C, strain SPO22, hits give low values 1.03 | locus YIL125W, strain kgd1, hits give low values 0.968 | locus YIR030C, strain dcg1, hits give low values 0.989 | locus YJL092W, strain hpr5, hits give low values 0.997 | locus YJL095W, strain BCK1 (second series), hits give low values 1 | locus YJL095W, strain BCK1, hits give low values 0.963 and 1.03 | locus YJL115W, strain asf1, hits give low values 1.01 | locus YJL129C, strain trk1, hits give low values 0.977 | locus YJL134W, strain LCB3, hits give low values 0.989 | locus YJL154C, strain vps35, hits give low values 0.988 | locus YJL164C, strain tpk1, hits give low values 0.997 | locus YJL166W, strain qcr8, hits give low values 1 | locus YJL168C, strain set2, hits give low values 0.982 | locus YJL187C, strain SWE1 (second series), hits give low values 0.958 | locus YJR043C, strain POL32, hits give low values 1.03 | locus YJR066W, strain TOR1, hits give low values 0.97
